# Source: PubChem BioAssay
# HPGD block = inhibitors of human 15-hydroxyprostaglandin dehydrogenase (HPGD); P15428; purified HPGD, NADH fluorescence kinetic, PGE2 substrate; Potency, µM, without a hit: top-dose activity change, negative = inhibition, most hits filed as inhibitors; 4.3% of 150,000 active; AID 894; active = well fitted inhibition curve with a large enough effect, not every such curve was filed as active; inconclusive = small, poorly fitted or top-dose-only effect, or another doubt; inactive = no such curve, though single readings can be large or run the other way; note: potency is the fitted concentration of half-maximal effect; % is set by controls: 0 for no effect and ±100 for the full control effect
# Target sequence (P15428 whole entry, looked up): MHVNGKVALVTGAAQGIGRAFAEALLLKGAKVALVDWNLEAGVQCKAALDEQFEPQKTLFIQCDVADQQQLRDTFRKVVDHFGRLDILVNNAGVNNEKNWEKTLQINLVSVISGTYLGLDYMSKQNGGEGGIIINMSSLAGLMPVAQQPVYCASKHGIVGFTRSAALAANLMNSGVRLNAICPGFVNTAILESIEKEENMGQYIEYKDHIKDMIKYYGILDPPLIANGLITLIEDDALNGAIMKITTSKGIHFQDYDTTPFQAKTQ
#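 20 nM HPGD preincubated 15 min at room temperature with compound in 50 mM Tris-HCl pH 8, 0.01% Tween 20. Started with 1 mM NAD+ and 30 uM prostaglandin E2; NADH fluorescence (360/450 nm) read 5 times over 30-s intervals, last minus first.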
# KDM4E inh = JMJD2E (human) inhibition. B2RXH2. JMJD2E catalytic domain, FDH-coupled NADH fluorescence (FDH is formaldehyde dehydrogenase). Potency, µM (series often up to 57.1 µM), for inactives: at the top dose activity change, negative = inhibition, usual class: inhibitors. 1.6% of 230,000 active; active = well fitted inhibition curve with a large enough effect, not every such curve was filed as active; inconclusive = small, poorly fitted or top-dose-only effect, or another doubt; inactive = no such curve, though single readings can be large or run the other way;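 note: potency is the fitted concentration of half-maximal effect; 0% = wells with enzyme and -100% = buffer wells without enzyme; nearly all actives have a fitted effect of over 50% in size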
# Target sequence (B2RXH2 1-337 limits assumed): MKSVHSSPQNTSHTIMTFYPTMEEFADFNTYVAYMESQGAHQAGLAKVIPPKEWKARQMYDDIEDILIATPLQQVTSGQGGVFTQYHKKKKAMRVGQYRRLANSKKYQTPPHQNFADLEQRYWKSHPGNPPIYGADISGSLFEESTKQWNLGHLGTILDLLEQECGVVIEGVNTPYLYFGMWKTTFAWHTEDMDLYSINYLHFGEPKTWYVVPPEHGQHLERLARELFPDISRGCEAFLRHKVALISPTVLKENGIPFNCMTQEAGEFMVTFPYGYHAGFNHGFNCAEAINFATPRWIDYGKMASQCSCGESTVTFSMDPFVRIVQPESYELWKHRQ
# ALDH1A1 block = blocks purified human ALDH1A1 activity. P00352. Purified ALDH1A1, NADH fluorescence, propionaldehyde substrate. Potency, µM (titrated, usually from 75.3 µM), for inactives: top-dose activity, negative = inhibition, usual class: inhibitors. 7.3% of 220,000 active. AID 1030; active = well fitted inhibition curve with a large enough effect, not every such curve was filed as active; inconclusive = small, poorly fitted or top-dose-only effect, or another doubt; inactive = no such curve, though single readings can be large or run the other way;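 note: potency is the fitted concentration of half-maximal effect; plate controls were no enzyme wells and a reference inhibitor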
# Tau fibril ThT = inhibitors of human tau fibril formation, thioflavin T binding; P10636; recombinant tau K18 P301L, heparin-induced fibrillization, ThT fluorescence; Potency, µM (highest dose often 57.4 µM), inactives show at the highest dose activity, negative = inhibition, usual class: inhibitors; 2.1% of 270,000 active; note: potency is the fitted concentration of half-maximal effect; % is set by controls: 0 for no effect and ±100 for the full control effect; nearly all actives have a fitted effect of over 55% in size
# Target sequence (P10636 561-689 P618L limits assumed): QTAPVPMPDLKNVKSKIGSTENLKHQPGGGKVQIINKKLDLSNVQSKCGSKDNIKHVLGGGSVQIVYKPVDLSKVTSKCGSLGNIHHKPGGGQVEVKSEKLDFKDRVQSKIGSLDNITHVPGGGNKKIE
#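 Heparin-induced (20 uM) aggregation of recombinant human K18 P301L tau, 15 uM unlabeled with 0.24 uM labeled, pH 7 acetate buffer, 6 hr at 37 C with compound. Fibrils quantified by 30 uM ThT fluorescence after 1 hr ambient incubation.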
# Tau fibril FP = inhibitors of human tau fibril formation; 0.39% of 280,000 active; Potency, µM (highest dose often 57.7 µM), without a hit: top-dose activity, negative = inhibition, actives largely listed as inhibitors; AID 1468; K18 P301L tau heparin fibrillization, Alexa594 FP, 6 h; P10636; note: potency is the fitted concentration of half-maximal effect; % is set by controls: 0 for no effect and ±100 for the full control effect; nearly all actives have a fitted effect of over 55% in size
#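 Steps: dispense K18 P301L tau (15 uM plus 0.24 uM Alexa 594 tracer, final) in pH 7 sodium acetate; add compound; add heparin (20 uM final); incubate 6 hr, 37 C; add ThT (30 uM final); after 1 hr ambient, read FP.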
# Tau fluor counter = counter-screen for tau fibril formation inhibitors; tau K18 P301L Alexa594 fluorescence, heparin fibrillization; Potency, µM (doses to about 57.7 µM), without a hit: top-dose activity change, negative = decrease; 0.93% of 280,000 active; AID 1463; note: potency is the fitted concentration of half-maximal effect; % is set by controls: 0 for no effect and ±100 for the full control effect; nearly all actives have a fitted effect of over 55% in size
#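 Human tau K18 P301L (15 uM unlabeled, 0.24 uM Alexa 594-labeled) in 100 mM sodium acetate pH 7 with 20 uM heparin, 6 hr at 37 C. ThT 30 uM added, 1 hr ambient; Alexa 594 FP and total fluorescence read at 555/632 nm.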
# HPGD inh conf = confirmation of human HPGD inhibitors; Potency, µM (doses to about 57.1 µM), without a hit: at the top dose activity change, negative = inhibition, hits mostly inhibitors; recombinant HPGD, NADH fluorescence, PGE2 substrate; 90% of 90 active; shares compounds with HPGD block; calls by dose curve
# * hit, by the source's call; ? = inconclusive; / = not tested or not shown. This is a sample that favours compounds with a hit; in the whole collection about 9.9% have one here. Unless noted, calls come from the whole dose curve; as a rule, active = well fitted curve in the direction sought with a large enough effect; inconclusive = small, poorly fitted or top-dose-only effect, or another doubt; inactive = no such curve, though single readings can be large; an effect the other way counts as inactive or inconclusive.
SMILES,HPGD block,KDM4E inh,ALDH1A1 block,Tau fibril ThT,Tau fibril FP,Tau fluor counter,HPGD inh conf
CC1=C(C(=O)Nc2ccccc2C)C(c2ccc[nH]2)n2ncnc2N1 (stereo unspecified),/,/,/,-14.9%,-6.3%,-16.1%,/
CCOC(=O)c1sc(NC(=O)CSc2n[nH]c(-c3ccccc3)n2)c(C#N)c1C,1µM*,?,2.82µM*,?,?,?,1.12µM*
COc1ccccc1NC(=O)CN1CCC(n2nnc3cc(F)ccc32)CC1,-3.7%,-3.8%,3.0%,-22.0%,2.6%,-14.7%,/
Cc1ccc(/C=C/c2onc(C)c2S(=O)(=O)N2CCC(C(=O)Nc3cc(C)ccc3C)CC2)cc1,/,/,/,6.1%,?,-6.1%,/
O=C(c1ccc(N2C(=O)C3CC=C(Cl)CC3C2=O)cc1)N1CCCCC1 (stereo unspecified),0.501µM*,5.4%,17.8µM*,-5.9%,6.0%,4.3%,0.251µM*
CCOC(=O)c1c(C)[nH]c(CCC(=O)Nc2cc(C)ccc2OC)c1C,/,/,/,-15.7%,13.7%,-23.9%,/
O=C(c1ccc(N2C(=O)C3CCCCC3C2=O)cc1)N1CCCCC1 (stereo unspecified),1µM*,5.6%,?,10.3%,-3.2%,8.4%,0.562µM*
COc1ccc2cc(C(=O)N3CCCCCC3)sc(=O)c2c1OC,0.126µM*,1.5%,8.91µM*,2.0%,-0.2%,-5.3%,0.251µM*
Cc1ccc(CN2CCN(Cc3cnc(N4CCOCC4)s3)CC2CCO)cc1 (stereo unspecified),/,-4.5%,-7.7%,-2.4%,2.9%,9.5%,/
CCOC(=O)c1cccc(NC(=O)c2ncoc2-c2ccco2)c1,/,/,/,0.7%,-0.4%,-11.4%,/
CC1=CCC2C(=O)N(c3ccc(C(=O)N4CCCCCC4)cc3)C(=O)C2C1 (stereo unspecified),1.41µM*,1.1%,?,-10.2%,-8.0%,-15.3%,0.794µM*
COc1ccc(CCC(=O)Nc2cc([N+](=O)[O-])ccc2OC)cc1,-15.4%,1.4%,?,-10.4%,-10.3%,?,/
Cc1ccc(OCC(=O)N(Cc2ccco2)C2CCS(=O)(=O)C2)cc1 (stereo unspecified),/,/,/,5.5%,2.8%,-3.5%,/
Cc1ccc(-c2n[nH]c(=S)n2/N=C/c2c(C)nn(-c3ccccc3)c2C)cc1,1.12µM*,16.6%,8.7%,-1.6%,2.3%,-4.6%,0.501µM*
CCCCN(CC)CCCNC(=O)Cn1nc(CC)n2c(cc3sccc32)c1=O,/,/,/,3.9%,4.8%,1.0%,/
Cc1cccc(-n2cnc3cc(C(=O)N4CCCCC4)ccc32)c1,0.0708µM*,6.2%,3.98µM*,-7.7%,-0.7%,-7.1%,0.0562µM*
O=C(COc1ccc([N+](=O)[O-])cc1Cl)NCC1CCCO1 (stereo unspecified),/,-3.1%,-2.4%,-12.3%,-14.5%,-8.3%,/
Cc1ccccc1NC(=O)C(=O)NCC1(c2ccccc2)CCCC1,/,/,/,5.9%,6.1%,2.4%,/
Cc1ccc2cc(C)c3nnc(SCC(=O)Nc4nc5c(s4)CCCC5)n3c2c1C,-9.2%,-2.9%,-5.3%,-18.3%,-0.4%,-2.1%,/
COCCNC(=O)c1cc2oc3ccccc3c2n1C,1.41µM*,-4.4%,?,-19.4%,16.4%,-2.8%,1.58µM*
Cc1cc(-c2nnc3n2CCCCC3)c(C)n1-c1ccccc1,0.159µM*,3.6%,?,-4.7%,2.8%,-0.9%,0.0891µM*
COc1ccc2oc(C(=O)OCc3c(C)noc3C)c(C)c2c1,/,?,?,-17.7%,-0.4%,-14.1%,/
O=C(CCc1ccc(Oc2cc([N+](=O)[O-])cc([N+](=O)[O-])c2)cc1)N1CCCCCC1,0.891µM*,1.3%,12.6µM*,?,-0.1%,-24.7%,0.398µM*
CCCCSc1nnc(CCNC(=O)OC(C)(C)C)o1,/,-8.1%,/,-9.9%,4.9%,-8.5%,/
COc1cc(C(=O)NNC2=NC(C)(C)Cc3cc(C)c(C)cc32)cc(OC)c1OC,-9.0%,4.5%,9.4%,-8.6%,6.1%,-5.2%,/
SMILES,HPGD block,KDM4E inh,ALDH1A1 block,Tau fibril ThT,Tau fibril FP,Tau fluor counter,HPGD inh conf
COc1cccc(N2CCN(C(=S)Nc3cc(C)cc(C)c3)CC2)c1,/,-2.1%,3.8%,-4.9%,2.8%,-11.9%,/
O=c1c2ccccc2sn1-c1cc(S(=O)(=O)N2CCOCC2)ccc1N1CCCC1,0.224µM*,14.1µM*,0.0224µM*,25.1µM*,31.6µM*,-26.5%,2.51µM*
O=[N+]([O-])c1ccc(Cl)c(S(=O)(=O)N2CCCCCC2)c1,-11.3%,2.6%,?,-5.4%,14.0%,-22.7%,/
O=C(NCc1ccccc1)c1cccc(COc2cc(Cl)ccc2Cl)c1,-14.9%,-0.4%,18.4%,-10.5%,0.4%,-16.7%,/
O=c1[nH]c(SCc2ccccc2Cl)nc2c1CCC2,1µM*,-3.2%,-4.5%,-0.1%,1.6%,8.3%,2.24µM*
O=C(NCc1nc2ccccc2[nH]1)[C@H]1C[C@@H]1[C@H](NP(=O)(c1ccccc1)c1ccccc1)c1ccccc1,-9.5%,-15.0%,-9.2%,?,2.0%,-20.8%,/
COc1ccc(S(=O)(=O)N(C)c2ccc(C(=O)N3CCC(C(N)=O)CC3)cc2)cc1,-11.3%,-2.6%,-5.4%,5.1%,2.3%,6.2%,-25.4%
CN(C)C(=O)c1ccc(-c2nc(NCc3ccccc3)c3ccccc3n2)cc1,?,-0.2%,2.2%,5.0%,-10.3%,-22.8%,14.1µM*
COc1ccc(N2CCN(C(=O)c3ccc(CSc4ccccc4)cc3)CC2)cc1,-11.7%,3.0%,-0.4%,-11.6%,-1.7%,3.4%,-20.1%
CC1CCCN(C(=O)c2ccc(COc3ccccc3Br)cc2)C1 (stereo unspecified),0.0891µM*,-2.0%,25.1µM*,?,2.6%,-8.5%,0.126µM*
O=C(Nc1ccc(F)cc1)c1cc(S(=O)(=O)Nc2ccc(F)cc2)cs1,-13.7%,-0.7%,2.8%,-12.9%,?,?,/
O=c1[nH]c2ccc(S(=O)(=O)Nc3ccc(-c4nnc5n4CCCCC5)cc3)cc2o1,0.199µM*,-1.3%,-3.9%,-7.4%,-6.0%,-1.0%,0.126µM*
COc1ccc(C(=O)N2CCC3(CC2)CCN(c2ccccc2)CC3)cc1,-11.6%,/,?,/,/,/,/
O=C(c1ccc2c(=O)n(Cc3ccc4c(c3)OCO4)c(=S)[nH]c2c1)N1CCCCC1,0.398µM*,3.1%,1.6%,4.1%,1.5%,3.2%,?
CN(C)C(=O)c1ccc(-c2nc(N(C)C)c3ccccc3n2)cc1,0.316µM*,?,?,-4.1%,-3.5%,-8.3%,2.51µM*
